Measured values: the supplement of paper PMC9262897, “Low-cost anti-mycobacterial drug discovery using engineered E. coli” (Nature Communications, 2022)
Where a name gives a salt, the structure may show the parent alone. ± gives the standard deviation of the averaged measurements.

The molecules below were run on E. coli TESEC Mtb Alr (assay: growth (OD600 after 10 h); higher = more growth (less inhibition)). Settings: arabinose 1000 nM; compound 0.1 mM; raw OD600 reference: median of DMSO wells 0.294, cell-free background 0.041.
Method: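 TESEC Mtb Alr E. coli, or the Alr+ wild-type control, in 384-well plates with Prestwick library compounds at 0.1 mM and 1% DMSO, across arabinose induction levels of 1E3 to 1E7 nM. Growth is read as OD600 after 10 h at 37 °C in triplicate biological replicates.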

Row | SMILES | growth
1 | CC(N)C(O)c1ccccc1 (centres undefined) [Phenylpropanolamine hydrochloride] | 0.298 ± 0.0047
2 | CC[C@@]1([C@@H]2O[C@@H]([C@H]3O[C@@](O)(CO)[C@H](C)C[C@@H]3C)C[C@@H]2C)CC[C@H]([C@]2(C)CC[C@]3(C[C@H](O)[C@@H](C)[C@@H]([C@@H](C)[C@@H](OC)[C@H](C)C(=O)O)O3)O2)O1 [Monensin sodium salt] | 0.279 ± 0.017
3 | CC(C)[N+](C)(CCC(C(N)=O)(c1ccccc1)c1ccccc1)C(C)C [Isopropamide iodide] | 0.285 ± 0.0086
4 | CN1C[C@H](C(=O)N[C@]2(C)O[C@@]3(O)[C@@H]4CCCN4C(=O)[C@H](Cc4ccccc4)N3C2=O)C[C@@H]2c3cccc4[nH]cc(c34)C[C@H]21 [Dihydroergotamine tartrate] | 0.0712 ± 0.0052
5 | CN1[C@@H]2C[C@@H](OC(=O)[C@H](CO)c3ccccc3)C[C@H]1[C@@H]1O[C@@H]12 [Scopolamine hydrochloride] | 0.321 ± 0.023
6 | CN1[C@@H]2CC[C@H]1C[C@@H](OC(=O)[C@H](CO)c1ccccc1)C2 [Hyoscyamine (L)] | 0.293 ± 0.024
7 | CN(C)C(=O)Oc1ccc[n+](C)c1 [Pyridostigmine iodide] | 0.305 ± 0.0085
8 | CC[N+]1(C)CCCC(OC(=O)C(O)(c2ccccc2)c2ccccc2)C1 (centres undefined) [Pipenzolate bromide] | 0.284 ± 0.014
9 | CC(Cc1ccccc1)NCCC(c1ccccc1)c1ccccc1 (centres undefined) [Prenylamine lactate] | 0.03927 ± 0.00035
10 | C#C[C@]1(O)CC[C@H]2[C@@H]3CCC4=CC(=O)CC[C@]4(C)[C@H]3CC[C@@]21C [Ethisterone] | 0.28 ± 0.01
11 | CCNCC(O)c1cccc(O)c1 (centres undefined) [Etilefrine hydrochloride] | 0.3085 ± 0.0027
12 | COc1cccc(C2(O)CCCCC2CN(C)C)c1 (centres undefined) [Tramadol hydrochloride] | 0.308 ± 0.012
13 | C=CCN1CC[C@]23c4c5ccc(O)c4O[C@H]2C(=O)CC[C@@]3(O)[C@H]1C5 [Naloxone hydrochloride] | 0.266 ± 0.026
14 | O=c1[nH]c2ccccc2n1C1CCN(CCCC(c2ccc(F)cc2)c2ccc(F)cc2)CC1 [Pimozide] | 0.243 ± 0.0073
15 | CC[C@@H](CO)NC(=O)[C@@H]1C=C2c3cccc4[nH]cc(c34)C[C@H]2N(C)C1 [Methylergometrine maleate] | 0.262 ± 0.0081
16 | C[C@]12Cc3c[nH]nc3C[C@@H]1CC[C@@H]1[C@@H]2CC[C@@]2(C)[C@H]1CC[C@]2(C)O [Stanozolol] | 0.256 ± 0.0051
17 | CN1CCC2(C)c3cc(O)ccc3N(C)C12 (single isomer, unassigned; (-)) [(-)-Eseroline fumarate salt] | 0.287 ± 0.014
18 | C[C@@H]1O[C@@H](O[C@@H]2C=C3CC[C@@H]4[C@H](CC[C@]5(C)[C@@H](c6ccc(=O)oc6)CC[C@]45O)[C@@]3(C)CC2)[C@H](O)[C@H](O)[C@H]1O [Proscillaridin A] | 0.247 ± 0.0077
19 | COc1ccc(CN2CCNCC2)c(OC)c1OC [Trimetazidine dihydrochloride] | 0.3105 ± 0.0026
20 | C[N+]1(C)CCOC(O)(c2ccc(-c3ccc(C4(O)C[N+](C)(C)CCO4)cc3)cc2)C1 (centres undefined) [Hemicholinium bromide] | 0.298 ± 0.02

Row | SMILES | growth
21 | OC(c1ccccc1)(c1ccccc1)C1CCNCC1 [Azacyclonol] | 0.294 ± 0.011
22 | CCN(C(C)=O)c1cccc(-c2ccnc3c(C#N)cnn23)c1 [Zaleplon] | 0.259 ± 0.0063
23 | Cc1cc(C(C#N)c2ccc(Cl)cc2)c(Cl)cc1NC(=O)c1cc(I)cc(I)c1O (centres undefined) [Closantel] | 0.0633 ± 0.008
24 | C[C@]12CC[C@H](O)C[C@H]1CC[C@@H]1[C@@H]2C[C@@H](O)[C@]2(C)[C@@H](C3=CC(=O)OC3)CC[C@]12O [Digoxigenin] | 0.299 ± 0.018
25 | COc1cc2c(c(OC)c1OC)-c1ccc(OC)c(=O)cc1[C@@H](NC(C)=O)CC2 [Colchicine] | 0.262 ± 0.034
26 | C=C1C[C@@H]2[C@H](CC[C@]3(C)C(=O)CC[C@@H]23)[C@@]2(C)C=CC(=O)C=C12 [Exemestane] | 0.1298 ± 0.0011
27 | C=C1CC[C@@]2(O)[C@H]3Cc4ccc(O)c5c4[C@@]2(CCN3CC2CC2)[C@H]1O5 [Nalmefene hydrochloride] | 0.3098 ± 0.003
28 | C[N+](C)(C)CCCCCCCCCC[N+](C)(C)C [Decamethonium bromide] | 0.286 ± 0.015
29 | CCn1cc(C(=O)O)c(=O)c2cc3c(cc21)OCO3 [Oxolinic acid] | 0.05577 ± 0.00049
30 | O=P1(N(CCCl)CCCl)NCCCO1 (centres undefined) [Cyclophosphamide] | 0.271 ± 0.011
31 | CC(CCc1ccccc1)NC(C)C(O)c1ccc(O)cc1 (centres undefined) [Nylidrin] | 0.297 ± 0.018
32 | NCCCNCCSP(=O)(O)O [Amifostine] | 0.297 ± 0.011
33 | CCC1(c2ccc(N)cc2)CCC(=O)NC1=O (centres undefined) [Glutethimide, para-amino] | 0.279 ± 0.016
34 | CCN(CC)C(C)C(=O)c1ccccc1 (centres undefined) [Amfepramone hydrochloride] | 0.259 ± 0.051
35 | C=C(C)[C@@H]1[C@H]2OC(=O)[C@@H]1[C@]1(O)C[C@H]3O[C@]34C(=O)O[C@H]2[C@]14C [Picrotoxinin] | 0.314 ± 0.023
36 | CC1C=CC=CCCC=CC=CC=CC=CC(OC2OC(C)C(O)C(N)C2O)CC2OC(O)(CC(O)C(O)CCC(O)CC(O)CC(O)CC(=O)OC(C)C(C)C1O)CC(O)C2C(=O)O (centres undefined) [Nystatine] | 0.307 ± 0.025
37 | CC(C)CC(N(C)C)C1(c2ccc(Cl)cc2)CCC1 (centres undefined) [Sibutramine HCl] | 0.264 ± 0.0096
38 | CCC1(CC)C(=O)C=CNC1=O [Pyrithyldione] | 0.295 ± 0.026
39 | CCN(C)C(=O)Oc1cccc([C@H](C)N(C)C)c1 [Rivastigmine] | 0.293 ± 0.004
